In PMC10812921, “Transcriptional Coactivator BOB1 (OBF1, OCA-B) Modulates the Specificity of DNA Recognition by the POU-Domain Factors OCT1 and OCT2 in a Monomeric Configuration”:

Legend:
POU1 (OCT1 POU domain) = POU1 (OCT1 POU domain) (human, UniProt P14859 260-458); assay: EMSA-SELEX-seq; no BOB1; 20 mM Tris-HCl pH 7.6, 140 mM NaCl, 10% glycerol, 0.5 mM EDTA, 0.05% Triton X-100, 0.1 mg/mL BSA, 0.1 mg/mL poly(dI-dC), 5 mM DTT, room temperature, 20 min; high values mean tight binding; settings: protein: recombinant; dsDNA, one strand shown
Summary of the method: (§1)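 Binding preference is reported as the percentage of sequenced 8-mers that match a motif pattern. Tagged POU-domain proteins were made in E. coli BL21, purified under denaturing conditions and renatured. A 30 ng portion was combined with 300 ng of a PCR-amplified double-stranded random 35-nt library, with or without 28 ng coactivator protein, in 20 μL Tris–HCl pH 7.6 binding buffer for 20 min at RT. Complex bands were excised from native 6% PAGE, eluted and PCR-amplified over four rounds before Illumina sequencing.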

POU2 (OCT2 POU domain) = molecular target: T1, POU2 (OCT2 POU domain) (human, UniProt P09086 175-386); assay: as above; settings: protein: recombinant; dsDNA, one strand shown
T1 sequence: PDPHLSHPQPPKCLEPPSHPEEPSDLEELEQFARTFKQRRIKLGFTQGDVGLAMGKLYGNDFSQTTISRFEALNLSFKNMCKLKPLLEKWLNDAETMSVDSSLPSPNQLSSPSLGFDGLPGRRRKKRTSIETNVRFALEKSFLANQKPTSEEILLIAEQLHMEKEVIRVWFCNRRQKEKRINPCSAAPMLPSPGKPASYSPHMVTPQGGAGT
Summary of the method: as §1

[1] = molecular target: POU1 (OCT1 POU domain);BOB1 (OBF1, OCA-B) (human;human, UniProt P14859;Q16633 260-458;1-256, |); assay: EMSA-SELEX-seq; with BOB1 (ternary complex band); 20 mM Tris-HCl pH 7.6, 140 mM NaCl, 10% glycerol, 0.5 mM EDTA, 0.05% Triton X-100, 0.1 mg/mL BSA, 0.1 mg/mL poly(dI-dC), 5 mM DTT, room temperature, 20 min; high values mean tight binding; settings: protein: recombinant;recombinant; copies: 1;1; dsDNA, one strand shown
Summary of the method: as §1

[2] = molecular target: T2, POU2 (OCT2 POU domain);BOB1 (OBF1, OCA-B) (human;human, UniProt P09086;Q16633 175-386;1-256, |); assay: as above; settings: protein: recombinant;recombinant; copies: 1;1; dsDNA, one strand shown
T2 sequence 1: T1 sequence
T2 sequence 2: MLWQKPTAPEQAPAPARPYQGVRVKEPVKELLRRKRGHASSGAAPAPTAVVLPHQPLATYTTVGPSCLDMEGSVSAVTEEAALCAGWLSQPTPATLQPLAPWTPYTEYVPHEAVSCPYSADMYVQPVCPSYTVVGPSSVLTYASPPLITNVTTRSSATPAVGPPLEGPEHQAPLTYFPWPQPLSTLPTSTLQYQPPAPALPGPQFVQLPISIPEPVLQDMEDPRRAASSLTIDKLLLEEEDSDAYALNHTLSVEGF
Summary of the method: as §1

Chain of POU1 (OCT1 POU domain) (P14859 260-458): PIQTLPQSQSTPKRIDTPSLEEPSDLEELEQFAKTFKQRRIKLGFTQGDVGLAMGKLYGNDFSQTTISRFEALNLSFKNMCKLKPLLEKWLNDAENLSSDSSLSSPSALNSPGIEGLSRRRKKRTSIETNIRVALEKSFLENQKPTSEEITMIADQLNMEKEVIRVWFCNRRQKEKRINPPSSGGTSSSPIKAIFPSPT

Sequence | binding signal (POU1 (OCT1 POU domain)) | binding signal (POU2 (OCT2 POU domain)) | binding signal [1] | binding signal [2]
AACAAAAG | 0.0522 % of ANNNNAAN 8-mers | 0.0518 % of ANNNNAAN 8-mers | 0.0741 % of ANNNNAAN 8-mers | 0.0454 % of ANNNNAAN 8-mers
ATTTGAAA | 0.142 % of ANNNNAAN 8-mers | 0.0995 % of ANNNNAAN 8-mers | 0.178 % of ANNNNAAN 8-mers | 0.0933 % of ANNNNAAN 8-mers
AGCCAAAT | 0.0858 % of ANNNNAAN 8-mers | 0.0702 % of ANNNNAAN 8-mers | 0.167 % of ANNNNAAN 8-mers | 0.0892 % of ANNNNAAN 8-mers
AAGATAAA | 0.0622 % of ANNNNAAN 8-mers | 0.0662 % of ANNNNAAN 8-mers | 0.0585 % of ANNNNAAN 8-mers | 0.0405 % of ANNNNAAN 8-mers
AGCCAAAA | 0.0355 % of ANNNNAAN 8-mers | 0.038 % of ANNNNAAN 8-mers | 0.0499 % of ANNNNAAN 8-mers | 0.0305 % of ANNNNAAN 8-mers
AAGGCAAG | 0.0328 % of ANNNNAAN 8-mers | 0.038 % of ANNNNAAN 8-mers | 0.0328 % of ANNNNAAN 8-mers | 0.0256 % of ANNNNAAN 8-mers
AAGCAAAG | 0.0847 % of ANNNNAAN 8-mers | 0.0501 % of ANNNNAAN 8-mers | 0.125 % of ANNNNAAN 8-mers | 0.0537 % of ANNNNAAN 8-mers
AGAAAAAG | 0.0534 % of ANNNNAAN 8-mers | 0.0581 % of ANNNNAAN 8-mers | 0.0468 % of ANNNNAAN 8-mers | 0.0421 % of ANNNNAAN 8-mers
AACAAAAA | 0.0831 % of ANNNNAAN 8-mers | 0.0662 % of ANNNNAAN 8-mers | 0.121 % of ANNNNAAN 8-mers | 0.0726 % of ANNNNAAN 8-mers
AATGGAAC | 0.0439 % of ANNNNAAN 8-mers | 0.0466 % of ANNNNAAN 8-mers | 0.0449 % of ANNNNAAN 8-mers | 0.0528 % of ANNNNAAN 8-mers
ACCGAAAT | 0.0404 % of ANNNNAAN 8-mers | 0.0426 % of ANNNNAAN 8-mers | 0.0437 % of ANNNNAAN 8-mers | 0.0479 % of ANNNNAAN 8-mers
AGAAAAAC | 0.04 % of ANNNNAAN 8-mers | 0.0368 % of ANNNNAAN 8-mers | 0.0519 % of ANNNNAAN 8-mers | 0.0396 % of ANNNNAAN 8-mers
AGAACAAC | 0.0153 % of ANNNNAAN 8-mers | 0.0132 % of ANNNNAAN 8-mers | 0.0125 % of ANNNNAAN 8-mers | 0.0239 % of ANNNNAAN 8-mers
ATGTTAAC | 0.0645 % of ANNNNAAN 8-mers | 0.0938 % of ANNNNAAN 8-mers | 0.0578 % of ANNNNAAN 8-mers | 0.0586 % of ANNNNAAN 8-mers
AAGTCAAC | 0.0256 % of ANNNNAAN 8-mers | 0.0236 % of ANNNNAAN 8-mers | 0.0308 % of ANNNNAAN 8-mers | 0.0272 % of ANNNNAAN 8-mers
ATATGAAC | 0.0389 % of ANNNNAAN 8-mers | 0.0495 % of ANNNNAAN 8-mers | 0.03 % of ANNNNAAN 8-mers | 0.0528 % of ANNNNAAN 8-mers
ATCACAAA | 0.0332 % of ANNNNAAN 8-mers | 0.0374 % of ANNNNAAN 8-mers | 0.0539 % of ANNNNAAN 8-mers | 0.0438 % of ANNNNAAN 8-mers
ATCTGAAT | 0.201 % of ANNNNAAN 8-mers | 0.232 % of ANNNNAAN 8-mers | 0.102 % of ANNNNAAN 8-mers | 0.126 % of ANNNNAAN 8-mers
ATATTAAG | 0.196 % of ANNNNAAN 8-mers | 0.214 % of ANNNNAAN 8-mers | 0.0882 % of ANNNNAAN 8-mers | 0.117 % of ANNNNAAN 8-mers
ATTGTAAG | 0.0507 % of ANNNNAAN 8-mers | 0.0685 % of ANNNNAAN 8-mers | 0.0593 % of ANNNNAAN 8-mers | 0.0594 % of ANNNNAAN 8-mers
ACGCTAAT | 0.108 % of ANNNNAAN 8-mers | 0.14 % of ANNNNAAN 8-mers | 0.046 % of ANNNNAAN 8-mers | 0.0611 % of ANNNNAAN 8-mers
AATAGAAC | 0.0381 % of ANNNNAAN 8-mers | 0.0541 % of ANNNNAAN 8-mers | 0.0382 % of ANNNNAAN 8-mers | 0.0462 % of ANNNNAAN 8-mers
AGGCTAAA | 0.0381 % of ANNNNAAN 8-mers | 0.0414 % of ANNNNAAN 8-mers | 0.0363 % of ANNNNAAN 8-mers | 0.0454 % of ANNNNAAN 8-mers
ATAAAAAC | 0.066 % of ANNNNAAN 8-mers | 0.0633 % of ANNNNAAN 8-mers | 0.0562 % of ANNNNAAN 8-mers | 0.0495 % of ANNNNAAN 8-mers
AGAGTAAG | 0.0305 % of ANNNNAAN 8-mers | 0.0466 % of ANNNNAAN 8-mers | 0.039 % of ANNNNAAN 8-mers | 0.0297 % of ANNNNAAN 8-mers
ACTCAAAT | 0.0889 % of ANNNNAAN 8-mers | 0.061 % of ANNNNAAN 8-mers | 0.127 % of ANNNNAAN 8-mers | 0.0768 % of ANNNNAAN 8-mers
